Bioassay records deposited in PubChem by several laboratories.
Mcl1-Bid inh = disrupts binding of human Mcl-1 to Bid peptide; Q07820; TR-FRET Mcl-1/Bid-Dy647 peptide binding, 1536-well; inhibition, % at 21.7 µM; actives 0.97% (n = 220,000);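 active = compounds that cut the binding signal by more than half at the single screening dose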;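 note: His-tagged Mcl-1 with europium anti-His antibody binding Bid BH3 peptide; 0% = Mcl-1 plus peptide wells and 100% = peptide-only wells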
Mcl1-Noxa inh = disrupts binding of human Mcl-1 to Noxa peptide. Q07820. TR-FRET Mcl-1/Noxa peptide binding, 2 h. inhibition, % at 21.7 µM. actives 1.5% (n = 220,000);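 active = compounds that cut the protein-peptide binding signal by more than 50% relative to plate controls in a single-dose test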;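 note: His-tagged Mcl-1 with rhodamine Noxa BH3 peptide and terbium anti-His antibody; 0% = Mcl-1 plus Noxa peptide wells and 100% = peptide-only wells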
MCL1 BIM primary = MCL1-BIM-BH3 interaction inhibition (human). Q07820. GST-MCL1 / FITC-Bim-BH3 fluorescence polarization. inhibition, % at 10.9 µM. actives 0.68% (n = 320,000);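 active = inhibition above the mean inhibition of all tested compounds plus 3 SD, set per campaign, cut at about 40% in these data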;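 note: 0% = DMSO wells and 100% = unlabeled Bim-BH3 peptide control; higher means more loss of mP so more displacement of Bim peptide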
GLD-1 TGE inh = GLD-1-TGE RNA interaction inhibition (C. elegans) | AID 2280 | Q17339 | purified GLD-1 + fluorescein TGE RNA, fluorescence polarization | inhibition, % at 5.96 µM | actives 0.44% (n = 320,000);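 active = percent inhibition above a per-plate cutoff, the plate mean of test compounds plus 3 SD, cut at about 30% in these data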;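 note: 0% = DMSO wells with GLD-1 and probe and 100% = wells lacking GLD-1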
Target sequence (Q17339 whole entry, looked up): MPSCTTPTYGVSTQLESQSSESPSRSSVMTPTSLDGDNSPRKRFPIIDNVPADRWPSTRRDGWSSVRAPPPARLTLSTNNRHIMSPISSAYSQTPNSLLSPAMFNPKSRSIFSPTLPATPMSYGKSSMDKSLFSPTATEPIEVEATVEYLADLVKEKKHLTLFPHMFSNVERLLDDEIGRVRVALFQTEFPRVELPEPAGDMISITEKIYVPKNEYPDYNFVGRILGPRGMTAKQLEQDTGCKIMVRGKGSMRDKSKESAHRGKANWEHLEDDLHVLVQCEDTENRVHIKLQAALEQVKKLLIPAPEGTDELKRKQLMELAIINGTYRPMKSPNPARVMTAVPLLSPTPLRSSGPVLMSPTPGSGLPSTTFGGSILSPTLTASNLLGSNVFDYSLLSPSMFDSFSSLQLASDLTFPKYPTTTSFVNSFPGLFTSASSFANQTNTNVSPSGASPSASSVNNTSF
Bcl-xL primary = inhibitors of human Bcl-xL | GST-Bcl-xL / FITC-Bim BH3 peptide fluorescence polarization | inhibition, % at 10.9 µM | Q07817 | actives 0.7% (n = 320,000);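 active = inhibition above the mean of all tested compounds plus 3 SD, cutoff set per campaign, cut at about 30% in these data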;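 note: 0% = DMSO wells and 100% = unlabeled Bim-BH3 peptide competitor; inhibitors lower millipolarization by displacing the labeled peptide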
Target sequence (Q07817 whole entry, looked up): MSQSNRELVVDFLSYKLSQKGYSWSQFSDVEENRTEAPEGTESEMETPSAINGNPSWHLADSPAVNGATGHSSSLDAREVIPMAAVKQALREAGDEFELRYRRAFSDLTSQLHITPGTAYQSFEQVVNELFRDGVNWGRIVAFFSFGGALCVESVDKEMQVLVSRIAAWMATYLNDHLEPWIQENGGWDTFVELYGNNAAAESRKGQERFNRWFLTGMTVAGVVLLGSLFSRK
Bim-Mcl-1 = inhibitors of Bim-Mcl-1 interaction, human; inhibition, % at 10 µM; Bead-based flow cytometry, Bim peptide-Mcl-1 binding; actives 0.1% (n = 190,000); AID 1009; in the data active = inhibition above about 40%;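 note: 0% = no compound tracer wells and 100% = peptide blocker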
GLD-1 TGE cf = GLD-1 TGE RNA interaction inhibition, confirmation. shares compounds with GLD-1 TGE inh. GLD-1/FL-TGE RNA fluorescence polarization, biochemical. inhibition, % at 5.96 µM. actives 10% (n = 550). AID 2459;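 active = average inhibition across triplicates above the hit cutoff set in the primary screen, cut at about 32% in these data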;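 note: 0% = GLD-1 with RNA probe and DMSO and 100% = wells lacking GLD-1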
Numbers without * were called inactive; x = no result given. In the library only some 2.3% were active in any assay of this set; here they are far more common.

SMILES	Mcl1-Bid inh	Mcl1-Noxa inh	MCL1 BIM primary	GLD-1 TGE inh	Bcl-xL primary	Bim-Mcl-1	GLD-1 TGE cf
CCCCNc1c(-c2ccc(SC(C)CC)cc2)nc2cnccn12 (stereo not drawn)	x	x	x	43.0*	x	x	3.4
COC(=O)CN1C(=O)N/C(=C/c2ccc(C)o2)C1=O	-25.7	33.4	26.0	62.9*	29.0	-3.0	-7.8
CSc1nc(N)c2c3c(sc2n1)COC(C(C)C)C3 (stereo not drawn)	-22.0	17.1	-1.6	1.8	0.2	0.0	x
CCN(C[C@H]1N[C@@](CC)(C(=O)OC)[C@H]2C(=O)N(Cc3ccccc3)C(=O)[C@@H]12)C(=O)Nc1ccc(Cl)cc1	x	x	x	3.8	x	x	x
CN(C)c1ccc(CN(C(=O)c2ccccc2Br)C2CCS(=O)(=O)C2)cc1 (stereo not drawn)	x	x	5.4	-3.6	4.7	x	x
C=C(C)c1cccc(C(C)(C)NC(=O)Nc2ccc(C)cn2)c1	-9.9	16.0	-8.5	0.7	0.2	7.0	x
CN(C)Cc1cc(O)c(CN(C)C)cc1O	-153.3	60.0*	47.8*	62.8*	63.8*	x	7.5
CCC(C)[C@H](NC(=O)c1cc2cc(Cl)ccc2n1C)C(=O)N1CCC(C(=O)O)CC1 (stereo partly drawn)	x	x	7.0	0.0	5.7	x	x
COCCCNC1=C(Cl)C(=O)c2ccccc2C1=O	-40.9	25.1	-1.6	2.9	-0.1	x	x
Fc1ccc(Br)cc1C1C=C(c2cccnc2)Nc2ncnn21 (stereo not drawn)	-7.5	-2.3	38.3	34.1*	36.8*	-3.0	1.7
CCOC(=O)CC(=O)CSc1nc2ccc(OC)cc2cc1C	-15.4	12.5	46.6*	34.4*	36.3*	0.0	-4.8
COc1ccc2cc([C@@H](C)C(=O)O)ccc2c1	x	x	5.6	5.4	5.1	x	x
CCN(c1ccccc1)S(=O)(=O)c1ccc(Cl)c(NC(=O)CSc2n[nH]c(N)n2)c1	-36.4	-1.3	-1.9	38.6*	-0.6	0.0	0.1
Cc1ccc(C2C=C(c3ccccc3)Nc3ncnn32)cc1 (stereo not drawn)	x	x	23.0	32.6*	24.1	x	0.8
Cc1cc2n(n1)C(c1ccccc1)CC(c1ccc(Br)cc1)=N2 (stereo not drawn)	-35.3	18.7	4.2	52.7*	13.1	-2.0	15.9
O=C(N/N=C/c1ccc[nH]1)c1ccc([N+](=O)[O-])cc1	-13.4	15.4	4.5	57.2*	3.8	-10.0	-2.9
Cc1ccccc1NC(=O)CSc1ccncc1	-7.6	1.4	-0.3	3.0	-2.7	x	x
CCCCN(C(=O)c1ccc([N+](=O)[O-])o1)c1c(N)n(CC(C)C)c(=O)[nH]c1=O	x	x	39.4	37.1*	33.6*	x	64.5*
CC1(C)CC(=O)C2=C(C1)Nc1ccccc1NC2c1ccc(F)cc1 (stereo not drawn)	x	x	45.2*	34.8*	46.1*	x	0.4
Nc1cccc2c1C(=O)N(CC(=O)NC13CC4CC(CC(C4)C1)C3)C2=O	-23.3	21.9	31.8	37.4*	32.3*	-2.0	28.9
COCCC(=O)NC1CCCc2c1cnn2-c1cccc(C)c1C (stereo not drawn)	x	x	-3.0	-336.0	-1.8	x	x
O=C1c2cc([N+](=O)[O-])cc3cc([N+](=O)[O-])cc(c23)C(=O)N1c1ccccn1	20.7	12.5	14.1	6.9	13.3	-6.0	x
O=c1c(/C=N/Nc2ccccc2)c(Sc2nnnn2-c2ccccc2)nc2ccccn12	-17.9	32.8	x	x	x	-5.0	x
O=C(OCC(=O)N1CCN(C(=O)c2ccco2)CC1)c1sc2cc(F)ccc2c1Cl	-2.6	24.4	37.5	36.1*	60.5*	-4.0	-4.8
Cc1ccc(S(=O)(=O)N[C@H](C(=O)Oc2ccc3c(C(F)(F)F)cc(=O)oc3c2)c2ccccc2)cc1	-22.6	-10.9	45.3*	50.4*	45.3*	-1.0	44.3*
SMILES	Mcl1-Bid inh	Mcl1-Noxa inh	MCL1 BIM primary	GLD-1 TGE inh	Bcl-xL primary	Bim-Mcl-1	GLD-1 TGE cf
Cc1ccsc1CNCC(O)c1ccccc1 (stereo not drawn)	x	x	-3.0	6.4	4.5	x	x
COc1ccc(CN2CC(=O)N3[C@H]4c5ccccc5OC[C@@H]4[C@H](c4ccccc4)[C@]3(C)C2=O)cc1	x	x	16.2	44.8*	20.3	x	3.8
CN1C2C=C3C(C#N)=C(N)C(C#N)(C#N)[C@@H](c4cccs4)C3C1CC2 (stereo partly drawn)	-18.1	10.3	45.8*	33.0*	43.1*	-5.0	3.7
O=C1c2ccccc2C(=O)C1c1ccnc2ccccc12	14.1	30.9	-5.7	-8.1	0.6	2.0	x
O=C(O)C(c1ccccc1)N1C(=O)c2ccccc2C1=O (stereo not drawn)	x	x	-4.5	9.2	8.0	x	x
Cc1ccc(Cn2nnc3c(=O)[nH]c(C4CCN(S(=O)(=O)c5ccccc5F)CC4)nc32)cc1	x	x	7.5	-2.8	7.5	x	x
CC(=O)Oc1ccc(C(=O)[C@H]2[C@H]3C(=O)N(c4ccccc4)C(=O)[C@H]3[C@@H]3C=CC=NN32)cc1	-34.6	21.4	21.7	31.4*	25.7	-1.0	2.9
CCOc1ccc(C(=O)Nc2cccc(C(=O)O)c2)cc1Cl	-28.5	-0.5	-6.5	2.0	0.8	3.0	x
N#CC1(NC(=O)CSc2nnc3n2CCCCC3)CCCCC1	x	x	x	4.0	x	x	x
CCC1CSC(Nc2ccc(C(=O)/C=C/c3ccc(Br)cc3)cc2)=N1 (stereo not drawn)	30.6	38.3	5.9	0.5	1.2	4.0	x
Cc1cccn2c(=O)c3cc(C(=O)NC4CCCC4)n(C)c3nc12	x	x	2.1	8.1	2.9	x	x
O=C1/C(=C\c2ccco2)SC(=S)N1C1CCCCC1	x	x	18.7	-1.6	3.3	x	x
Brc1ccc(Nc2nc3ccccc3n3nnnc23)cc1	-17.7	16.6	17.2	2.6	11.7	-6.0	x
O=C(CCNS(=O)(=O)c1ccccc1C(F)(F)F)N1CCN(S(=O)(=O)c2cccc(F)c2)CC1	x	x	1.2	4.0	-2.0	x	x
CCOC(=O)c1c(NC(=O)c2ccncc2)sc(C)c1C	-3.0	10.8	11.9	2.4	6.3	0.0	x
CCCCC1=CC2=C(c3ccco3)C(=O)C(C)(OC(=O)c3ccc(OC)cc3)C(=O)C2=CN1C(CO)CO (stereo not drawn)	-122.9	14.5	24.7	33.7*	25.2	x	15.1
COc1nnc(-c2ccc(C)c(S(=O)(=O)NCCO)c2)c2ccccc12	8.3	17.3	30.2	49.0*	39.3*	0.0	-1.4
CCOC(=O)NC(=O)C(/C=N/c1sccc1C(=O)OC)=C(\C)O	-26.2	-16.1	9.2	46.1*	17.2	0.0	2.6
CN(CC(=O)Nc1n[nH]c(=S)s1)S(=O)(=O)c1cccc2cccnc12	x	x	-10.1	111.8*	-4.1	x	-0.3
O=C(CNC(=O)c1cccs1)N/N=C/c1ccc(O)cc1O	-49.5	2.1	14.7	6.3	10.3	0.0	x
